Out of some 350,000 compounds screened, about 9,900 (2.8%) were called active. Not shown: some 15% with an inconclusive outcome. The sample as a whole holds a higher share of actives than the screen did. Unmarked numbers belong to inactive results. Calls come from the whole dose curve; as a rule, active = well fitted activation curve with a large enough effect; inconclusive = small, poorly fitted or top-dose-only effect; inactive = no such curve, though single readings can be large or run the other way.
Test: A quantitative high throughput screen for small molecules that induce DNA re-replication in MCF 10a normal breast cells. For activity, positive = re-replication: % of control where 0% means no effect. Note: nearly all actives have a fitted effect of over 50% in size.
Conditions: MCF 10A DNA re-replication, Hoechst nuclear intensity, 48 h; series mostly up to 46.1 µM; activity, positive = re-replication: at the top concentration
Potency is the fitted concentration of half-maximal effect.

**Q.** Which “activity, positive = re-replication” value does the source give for `COc1ccc2c(c1)C(SCC(=O)NCc1ccccc1)CC(C)(C)O2` (stereo unspecified) here?
**A.** The value was -3.92%.

**Q.** With `Cc1ccc(S(=O)(=O)N2CCN(C(=O)Cn3c(=O)cnc4ccccc43)CC2)c(C)c1` as the molecule, how does the “activity, positive = re-replication” value read?
**A.** Its value is -0.758%.

**Q.** Which activity, positive = re-replication does the source give for `COC(=O)c1sc2ncccc2c1OCc1ccc(Cl)cc1Cl` here?
**A.** Its activity, positive = re-replication is -182% [at 0.0737 µM].

**Q.** Which “activity, positive = re-replication” value does the source give for `CN(C)C(=O)CCc1ccc2c3c([nH]c2c1)[C@]1(C)[C@@H](C(=O)N2CCCCC2)C[C@H](CC(=O)NCCC2=CCCCC2)C(=O)N1CC3` here?
**A.** Its value is 9.41%.

**Q.** With `Cc1cc(N/N=C\c2ccc(Br)cc2)nc(-n2nc(C)cc2C)n1` as the molecule, how does the Potency read?
**A.** The Potency was 18.4 µM (active).

**Q.** For `COc1cc2ccccc2cc1C(=O)Nc1ccc(NC(=O)c2cccs2)cc1`, which “activity, positive = re-replication” value is on record?
**A.** The value was 5.54%.

**Q.** With `Cc1cccc(N2O[C@H]3C=CC2CCCC3)n1` as the molecule, how does the “activity, positive = re-replication” value read?
**A.** Its value is -0.361%.

**Q.** Which “activity, positive = re-replication” value does the source give for `Cc1ccc(-n2c(SCC(=O)N3CCC(C(=O)O)CC3)nc3ccccc3c2=O)cc1C` here?
**A.** Its value is -3.72%.

**Q.** With `Cc1ccccc1N1CCN(C(=O)c2cccnc2)CC1` as the molecule, how does the “activity, positive = re-replication” value read?
**A.** The value was 1.77%.

**Q.** With `C/C=C/c1ccc(OCC(=O)OCC(=O)Nc2c(C)nn(-c3ccccc3)c2C)c(OC)c1` as the molecule, how does the “activity, positive = re-replication” value read?
**A.** The value was 0.529%.

**Q.** Which “activity, positive = re-replication” value does the source give for `O=c1[nH]c2c(c(=O)n1-c1ccccc1)CCO2` here?
**A.** The value was -2.42%.

**Q.** For `O=S(=O)([N-]c1nc2ccccc2nc1-[n+]1ccc(Cc2ccccc2)cc1)c1ccc(Br)s1`, which Potency is on record?
**A.** The Potency was 9.2 µM (active).

**Q.** For `CC1Cc2ccccc2N1S(=O)(=O)c1cccc(C(=O)OCC(=O)N2CCOCC2)c1` (stereo unspecified), which “activity, positive = re-replication” value is on record?
**A.** The value was -9.4%.

**Q.** Which Potency does the source give for `C[C@@H](NC(=O)OC(C)(C)C)c1nnc(S(=O)(=O)Cc2ccccc2)o1` here?
**A.** The Potency was 18.4 µM (active).

**Q.** With `CN(CCc1ccccc1)C(=O)c1cccc(NC(=O)Cc2ccc([N+](=O)[O-])cc2)c1` as the molecule, how does the “activity, positive = re-replication” value read?
**A.** Its value is 12.4%.

**Q.** With `O=C1c2ccccc2C(=O)N1CCC#Cc1ccc2cc(C3(O)CCCCC3)oc(=O)c2c1` as the molecule, how does the “activity, positive = re-replication” value read?
**A.** Its value is 28.8%.

**Q.** For `S=c1[nH]nc(-c2ccncc2)n1/N=C/c1ccccc1Cl`, which “activity, positive = re-replication” value is on record?
**A.** Its value is 0.454%.

**Q.** Which “activity, positive = re-replication” value does the source give for `COc1ccc(N2CCN(C(C)=C3C(=O)c4ccccc4C3=O)CC2)cc1` here?
**A.** Its value is -6.44%.

**Q.** Which “activity, positive = re-replication” value does the source give for `C[C@H](CO)N1C[C@H](C)[C@H](CN(C)CC2CC2)Oc2ccc(NC(=O)CCN3CCOCC3)cc2C1=O` here?
**A.** Its value is 0.189%.

**Q.** Which Potency does the source give for `COc1ccc(-c2csc3nc(-c4ccccc4F)oc(=O)c23)cc1OC` here?
**A.** The Potency was 8.2 µM (active).

**Q.** With `OCC[C@H]1C[C@@H](O)[C@H](O)[C@]2(OCCCc3ccccc32)O1` as the molecule, how does the “activity, positive = re-replication” value read?
**A.** Its value is 7.29%.

**Q.** With `CC(C)c1nccn1S(=O)(=O)c1cc([N+](=O)[O-])ccc1Cl` as the molecule, how does the “activity, positive = re-replication” value read?
**A.** The value was -7.05%.

**Q.** For `CC(=O)Nc1ccc(OCC(=O)NCc2ccc(C)cc2)cc1`, which Potency is on record?
**A.** The Potency was 1.16 µM (active).

**Q.** Which “activity, positive = re-replication” value does the source give for `O=C(CSc1nc2[nH]c(=O)[nH]c(=O)c2s1)Nc1cccc(F)c1` here?
**A.** Its value is 8.68%.

**Q.** For `COc1cccc(OC)c1C(=O)Nc1sc2c(c1C(N)=O)CCCC2`, which “activity, positive = re-replication” value is on record?
**A.** Its value is 0.648%.

**Q.** For `COc1ccc(NS(=O)(=O)c2cc(NC(=O)COc3ccccc3F)ccc2OC)cc1`, which “activity, positive = re-replication” value is on record?
**A.** Its value is 5.57%.

**Q.** For `COc1ccc(C(=O)N2CCN(c3ncccn3)CC2)cc1S(=O)(=O)N1CCOCC1`, which “activity, positive = re-replication” value is on record?
**A.** Its value is 0.66%.

**Q.** Which “activity, positive = re-replication” value does the source give for `Cc1csc(=O)n1CC(=O)Nc1ccc(S(C)(=O)=O)cc1` here?
**A.** The value was -17.5%.

**Q.** For `COc1cc(NC(=O)COC(=O)c2cc(S(=O)(=O)N3CCOCC3)ccc2F)cc(OC)c1`, which “activity, positive = re-replication” value is on record?
**A.** Its value is 3.72%.

**Q.** With `O=C1COc2ccc(C(=O)COC(=O)c3ccccc3Cl)cc2N1` as the molecule, how does the “activity, positive = re-replication” value read?
**A.** The value was -6.39%.

**Q.** Which Potency does the source give for `O=C(Nc1nnc(SCc2c(Cl)cccc2Cl)s1)C1CCCO1` (stereo unspecified) here?
**A.** The Potency was 11.6 µM (active).

**Q.** For `Cc1cc(C)nc(SCC(=O)c2ccc(Cl)cc2)n1`, which “activity, positive = re-replication” value is on record?
**A.** The value was -3.83%.

**Q.** For `O=C(OCC(=O)N1CCc2ccccc21)c1ccc([N+](=O)[O-])cc1`, which “activity, positive = re-replication” value is on record?
**A.** The value was 0.345%.

**Q.** With `CCC1CCCCN1C(=S)NC(=O)c1ccco1` (stereo unspecified) as the molecule, how does the “activity, positive = re-replication” value read?
**A.** The value was 11.7%.

**Q.** For `CCOC(=O)c1sc2nc(SC)nc(-c3ccccc3)c2c1N`, which “activity, positive = re-replication” value is on record?
**A.** Its value is 13.6%.

**Q.** With `CCN1C[C@@H]2[C@@H]3C(=O)N(C)C(=O)[C@@H]3[C@](C)(C1=O)N2C(=O)c1ccccc1` as the molecule, how does the “activity, positive = re-replication” value read?
**A.** Its value is -0.605%.

**Q.** For `Cc1cccc(NC(=O)CN2CCN(CC(=O)NCC3(N4CCCCC4)CCCCC3)CC2)c1C`, which “activity, positive = re-replication” value is on record?
**A.** The value was 1.93%.

**Q.** Which “activity, positive = re-replication” value does the source give for `CCN(CC(=O)Nc1ccc(OC)cc1)C(=O)CSCc1ccc(C)cc1` here?
**A.** The value was 4.68%.

**Q.** With `COc1ccc(C(=O)NCC2CCCCC2)cc1S(=O)(=O)N1CCCC1` as the molecule, how does the “activity, positive = re-replication” value read?
**A.** Its value is -4.77%.

**Q.** Which “activity, positive = re-replication” value does the source give for `O=C(OCCN1C(=O)c2ccccc2C1=O)[C@@H]1CC(O)CN1S(=O)(=O)c1ccccc1[N+](=O)[O-]` (stereo partly specified) here?
**A.** The value was 5.67%.

**Q.** Which “activity, positive = re-replication” value does the source give for `CCC(CO)Oc1cc(NC(=O)c2cccc3ccccc23)c2ncn(C(C)C)c2c1` (stereo unspecified) here?
**A.** Its value is -2.74%.

**Q.** Which Potency does the source give for `O=c1c2ccccc2[nH]c(=S)n1CCN1CCC(=C(c2ccc(F)cc2)c2ccc(F)cc2)CC1` here?
**A.** The Potency was 18.4 µM (active).

**Q.** With `CCn1c(=N)c(S(=O)(=O)c2ccc(F)cc2)cc2c(=O)n3ccccc3nc21` as the molecule, how does the Potency read?
**A.** Its Potency is 13 µM (active).

**Q.** For `CN1C(c2ccc(F)cc2)=CS/C1=C(/C#N)c1nnc2n1-c1ccccc1SC2`, which “activity, positive = re-replication” value is on record?
**A.** Its value is 14.1%.

**Q.** Which “activity, positive = re-replication” value does the source give for `Cc1ccc(COc2ccc(/C=N/NC(=O)CN3CCCCC3)cc2)cc1` here?
**A.** The value was 0.536%.

**Q.** With `CC(=O)C[C@H](O)CC(=O)[C@@H]1OC(=O)[C@@H](C)C/C=C\Cc2ccccc21` as the molecule, how does the “activity, positive = re-replication” value read?
**A.** The value was 0.449%.

**Q.** Which “activity, positive = re-replication” value does the source give for `O=C(COC(=O)COc1cc(Cl)c(Cl)cc1Cl)NC1CC1` here?
**A.** The value was 1.27%.

**Q.** For `Cc1ccc2nc(-c3ccncc3)cc(C(=O)Nc3ccc(OC(F)F)cc3)c2c1`, which Potency is on record?
**A.** The Potency was 14.6 µM (active).

**Q.** Which “activity, positive = re-replication” value does the source give for `CCC(=O)Nc1sc(C(=O)N2CCCCC2)c(C)c1C#N` here?
**A.** Its value is -0.218%.

**Q.** Which Potency does the source give for `CCSc1nc2sc3c(c2c(=O)n1-c1ccc(C)cc1)CCN(C)C3` here?
**A.** The Potency was 18.4 µM (active).

**Q.** With `O=C(c1cn(-c2ccccc2)nc1-c1cccnc1)N1CCN(S(=O)(=O)c2ccccc2F)CC1` as the molecule, how does the “activity, positive = re-replication” value read?
**A.** Its value is 7.54%.

**Q.** For `COc1ccc(-c2csc3ncnc(N4CCN(S(=O)(=O)c5cccc(F)c5)CC4)c23)cc1`, which “activity, positive = re-replication” value is on record?
**A.** Its value is 12.9%.

**Q.** With `COc1cccc(C(=O)OCC(=O)c2[nH]c(C)c(C(C)=O)c2C)c1` as the molecule, how does the “activity, positive = re-replication” value read?
**A.** The value was 15.1%.

**Q.** With `CC1(c2ccccc2)NC(=O)N(CC(=O)N2CC(=O)Nc3ccccc32)C1=O` (stereo unspecified) as the molecule, how does the “activity, positive = re-replication” value read?
**A.** Its value is 0.732%.

**Q.** With `COc1ccc(S(=O)(=O)N2CCOC2CNC(=O)C(=O)NCc2ccncc2)cc1OC` (stereo unspecified) as the molecule, how does the “activity, positive = re-replication” value read?
**A.** The value was 0.949%.

**Q.** For `CCOC(=O)C1=CN(Cc2ccc(Br)cc2)S(=O)(=O)NC1C` (stereo unspecified), which “activity, positive = re-replication” value is on record?
**A.** The value was -1.7%.

**Q.** For `CC(C)N(C(=O)c1ccc(-c2ccccc2F)cc1)C(C)C`, which “activity, positive = re-replication” value is on record?
**A.** The value was -4.52%.

**Q.** For `CCOC(=O)C1=C(c2ccc(OC)cc2)C(=O)c2ccccc2C1=O`, which Potency is on record?
**A.** The Potency was 2.91 µM (active).

**Q.** Which “activity, positive = re-replication” value does the source give for `OCc1nc(CO)n(Cc2ccccc2)n1` here?
**A.** The value was -22.2%.

**Q.** With `CCCn1nc(C(=O)OCc2nc(N)nc(Nc3ccccc3C)n2)c2ccccc2c1=O` as the molecule, how does the “activity, positive = re-replication” value read?
**A.** Its value is 1.2%.

**Q.** With `CC(C)(C)OC(=O)NCCCCCNC(=O)c1[nH]cnc1C(=O)Nc1nccs1` as the molecule, how does the “activity, positive = re-replication” value read?
**A.** The value was 11.1%.

— PubChem BioAssay AID624296 (National Center for Advancing Translational Sciences (NCATS), 2012)
